Here are results for 14 compounds from PubChem BioAssay.

Experiment [1] is described as follows: inhibitors of TNFa-induced NFkB p65 translocation, primary screen, imaging, HUVEC, MLSMR starter and 10KST1 sets (AID 438;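 active means inhibition above 20% together with a positive visual image hit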;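 further: compound added about 3h40 before a 20 min TNFalpha stimulation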;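 on inhibition: signal is the nuclear over cytoplasmic p65 intensity ratio per well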). The conditions noted are these: HUVEC TNFa-induced p65 nuclear translocation; cell count: measured here: nuclei count (cytotoxicity indicator), at 2.08 µM; inhibition: at 2 µM, stronger effect = higher value, 0% TNFa-plus-vehicle, 100% no-TNFa wells.

Experiment [2] can be described thus: inhibitors of mutant huntingtin aggregation, primary screen, imaging, exon1htt(103Q)mCFP cells, high-content imaging (AID 483;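 active means visual image review flags a hit and inhibition of aggregation exceeds 20%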;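 further: compound exposure lasted 3 days before fixation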;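 on nuclei count: percent of the per-plate median nuclei count of sample wells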). The conditions noted are these: exon1htt(103Q)mCFP cell line, aggregate imaging, at 2 µM; inhibition of aggregation: stronger effect = higher value; nuclei count: measured here: cell count, toxicity.
Experiment [3] can be described thus: inhibitors of E-selectin induction by TNFa, primary screen, imaging, HUVEC, immunofluorescence, MLSMR starter and 10KST1 sets (AID 487;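 active means visually confirmed hit in the image check and inhibition above 20%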;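 on inhibition: signal is fraction of cell area covered by stained E-selectin grains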;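 on nuclei count: 100% = median nuclei count of all wells on the same plate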). The conditions noted are these: HUVEC TNFalpha-induced E-selectin immunofluorescence imaging, at 2 µM; inhibition: stronger effect = higher value; nuclei count: measured here: cell number, toxicity.
For experiment [4], the target named is Voltage-gated potassium channel subunit beta-2 (Rattus norvegicus) (UniProt P62483). The experiment is described as follows: KvBeta enzyme negative modulators, primary screen, biochemical, NADPH fluorescence (AID 622).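 Further: slope of raw intensity against log time taken from 70 to 1610 s.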 The conditions noted are these: recombinant KvBeta, 4-cyanobenzaldehyde reduction, at 10 µM, stronger effect = higher value.
Sequence of Voltage-gated potassium channel subunit beta-2 (Rattus norvegicus) (P62483 whole entry, looked up): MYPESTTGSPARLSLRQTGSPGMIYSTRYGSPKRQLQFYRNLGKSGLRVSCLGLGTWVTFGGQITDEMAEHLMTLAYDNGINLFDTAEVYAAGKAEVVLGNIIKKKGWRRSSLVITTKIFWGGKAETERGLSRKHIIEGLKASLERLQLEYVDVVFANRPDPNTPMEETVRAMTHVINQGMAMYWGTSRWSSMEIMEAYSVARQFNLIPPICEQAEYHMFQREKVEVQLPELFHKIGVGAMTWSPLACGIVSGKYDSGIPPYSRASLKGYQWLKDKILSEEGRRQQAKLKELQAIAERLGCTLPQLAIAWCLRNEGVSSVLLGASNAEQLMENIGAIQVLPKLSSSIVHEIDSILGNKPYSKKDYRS
The target is the same in experiment [5]. Description: KvBeta positive modulators, primary screen, biochemical, NADPH fluorescence (AID 623;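 active means NADPH fluorescence slope more negative than the mean of all samples by about 3 SD, 99.7% confidence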;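 further: fluorescence intensity change per second fitted from 20 to 320 s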). The conditions noted are these: Recombinant KvBeta, NADPH fluorescence decrease slope, 10 min; at 10 µM; stronger effect = lower value.
Experiment [6] has as its target Alpha-2C adrenergic receptor (Homo sapiens) (UniProt P18825). Description: modulators of alpha2C/GIRK thallium flux, primary screen, cell-based, HEK293 alpha2C/GIRK1/2 (AID 624;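 active means fluorescence slope after compound addition differing from the mean of all screened samples at 99.7% confidence, in either direction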;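 further: slope of fluorescence ratio to pre-addition baseline per second over 15 to 24 s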). The settings on record: thallium flux BTC fluorescence, at 10 µM, actives lie on both sides.
A short description of experiment [7]: inhibitors of Sendai virus-induced IRF3 signaling, primary screen, TLR/RLR signaling modifier project, cell-based, Sendai virus stimulus, luciferase, 10K MLSCN set (AID 602276;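 active means inhibition at or above 50% at 10 µM; inactive means inhibition below 50%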;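 further: firefly luciferase from ISG56 promoter only with Renilla not read in this screen; 0% = Sendai virus plus DMSO and 100% = medium plus DMSO without virus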). The settings on record: HEK293 RL24 IRF3 luciferase reporter, at 10 µM, stronger effect = higher value. A general note: A reporter such as luciferase makes a cellular process visible.
The nature of experiment [8]: inhibitors of poly I:C-induced TLR3 signaling, primary screen, cell-based, poly I:C stimulus, luciferase, 10K MLSCN set (AID 602277;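 active means inhibition of the reporter signal at or above 50%; inactive means inhibition below 50%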). The settings on record: HEK293-TLR3 RL24 IRF3 luciferase reporter, at 10 µM, stronger effect = higher value.

The source made the active and inactive calls.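 How the source made its calls, unless noted: active means fluorescence slope higher than the sample average by over 3 SD (cut at about -0.22 in these data, passing the limit was not always enough); inactive means the rest.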

Sequence of Alpha-2C adrenergic receptor (Homo sapiens) (P18825 whole entry, looked up): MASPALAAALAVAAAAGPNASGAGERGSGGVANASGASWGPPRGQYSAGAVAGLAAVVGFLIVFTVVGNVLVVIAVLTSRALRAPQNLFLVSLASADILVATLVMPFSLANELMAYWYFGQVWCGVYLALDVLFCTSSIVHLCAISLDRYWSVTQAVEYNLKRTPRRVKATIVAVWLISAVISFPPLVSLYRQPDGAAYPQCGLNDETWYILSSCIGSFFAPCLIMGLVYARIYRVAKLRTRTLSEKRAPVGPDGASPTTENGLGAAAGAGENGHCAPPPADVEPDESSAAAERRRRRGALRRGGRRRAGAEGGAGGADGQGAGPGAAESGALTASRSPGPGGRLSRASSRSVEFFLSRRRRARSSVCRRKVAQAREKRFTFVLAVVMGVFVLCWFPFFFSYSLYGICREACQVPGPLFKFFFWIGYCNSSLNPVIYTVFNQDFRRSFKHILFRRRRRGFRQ

For orientation: inhibition means the relative decrease from the control value, in per cent. As for `Nc1ncnc2oc(-c3ccco3)c(-c3ccco3)c12`, the cell count in experiment [1] was determined as 413. Moreover, the inhibition in experiment [1] was -3.3% (inactive); in experiment [3], -29.9% (inactive); in experiment [7], -5.47% (inactive); in experiment [8] it was -31.5% (inactive). In addition, the inhibition of aggregation in experiment [2] was 15.7% (inactive). Moreover, the nuclei count in experiment [2] was found to be 84.7%; in experiment [3], 111%. The fluorescence slope in experiment [4] is -0.49 (inactive). The NADPH fluorescence slope in experiment [5] was -1.2e-05 (inactive). In addition, the slope in experiment [6] was 0.00377 (inactive).
`CC(=O)N1CCN(C(=O)COc2ccc(Br)cc2)CC1`: the cell count in experiment [1] was 518. In addition, the inhibition in experiment [1] is -6.3% (inactive); in experiment [3], -21.9% (inactive); in experiment [7], 5.88% (inactive); in experiment [8], 13.4% (inactive). The inhibition of aggregation in experiment [2] is -1.5% (inactive). Further, the values for the nuclei count in experiment [2] and in experiment [3] were 93.7% and 139%, respectively. For the same compound, the fluorescence slope in experiment [4] is -0.592 (inactive). Besides, the NADPH fluorescence slope in experiment [5] was -5.6e-05 (inactive). In experiment [6], the slope is 0.00597 (inactive).
`CCOC(=O)c1c(C)oc2c1c1c(c3ccccc32)OCN(Cc2cccnc2)C1`: the cell count in experiment [1] was 499. In addition, the inhibition is -2.1% (inactive) in experiment [1], -8.4% (inactive) in experiment [3], -1.25% (inactive) in experiment [7] and 15.3% (inactive) in experiment [8]. Moreover, in experiment [2], the inhibition of aggregation is 8.8% (inactive). Besides, the nuclei count in experiment [2] came to 100%; in experiment [3] it was 104%. The fluorescence slope in experiment [4] is -0.367 (inactive). Further, in experiment [5], the NADPH fluorescence slope was 1.6e-05 (inactive). In experiment [6], the slope is 0.00433 (inactive).
Turning to `O=C1CCCN1Cc1ncnn1-c1ccccc1`, the cell count in experiment [1] is 453. For the same compound, the inhibition in experiment [1] is -1.8% (inactive); in experiment [3], -85.8% (inactive); in experiment [7] it was 7.63% (inactive); in experiment [8] it was 3.72% (inactive). Moreover, the inhibition of aggregation in experiment [2] was 10.2% (inactive). The nuclei count in experiment [2] came out at 114%; in experiment [3], 131%. In addition, the fluorescence slope in experiment [4] was -0.349 (inactive). In addition, the NADPH fluorescence slope in experiment [5] is -6.8e-05 (inactive). The slope in experiment [6] is 0.00512 (inactive).
In the case of `COc1ccc(N(CC(=O)Nc2cc(C)ccc2C)S(=O)(=O)c2c(C)nn(C)c2C)cc1`, in experiment [1], the cell count stood at 499. The inhibition is -2.3% (inactive) in experiment [1], -8.4% (inactive) in experiment [3], -2.9% (inactive) in experiment [7] and 21.3% (inactive) in experiment [8]. Besides, the inhibition of aggregation in experiment [2] is 30.5% (inactive). Further, the figures for the nuclei count in experiment [2] and in experiment [3] were 65.3% and 101%, respectively. Besides, in experiment [4], the fluorescence slope is -0.603 (inactive). For the same compound, the NADPH fluorescence slope in experiment [5] is -2.9e-05 (inactive). The slope in experiment [6] is 0.0057 (inactive).
Regarding `Cc1ccc(S(=O)(=O)NCC(=O)N(CC(=O)NC2CCCCC2)Cc2ccco2)cc1`, the cell count in experiment [1] was 294. The inhibition in experiment [1] is 8.1% (inactive); in experiment [3], -54.4% (inactive); in experiment [7], 8.19% (inactive); in experiment [8] it was 20% (inactive). Moreover, in experiment [2], the inhibition of aggregation was 12.7% (inactive). For the same compound, the figures for the nuclei count in experiment [2] and in experiment [3] were 97.1% and 110%, respectively. Further, the fluorescence slope in experiment [4] is -0.431 (inactive). For the same compound, the NADPH fluorescence slope in experiment [5] is -4.7e-05 (inactive). In experiment [6], the slope is 0.00754 (inactive).
For the compound `COc1ccccc1N1C(=O)CCC1(C#N)c1ccccc1` (centres undefined), in experiment [1], the cell count stood at 567. Further, the inhibition in experiment [1] is 6.9% (inactive); in experiment [3], -30.3% (inactive); in experiment [7], -5.14% (inactive); in experiment [8], 9.48% (inactive). In experiment [2], the inhibition of aggregation is -0.9% (inactive). Also, the nuclei count in experiment [2] came to 87.7%; in experiment [3], 72.2%. In addition, the fluorescence slope in experiment [4] was -0.62 (inactive). The NADPH fluorescence slope in experiment [5] is 6e-06 (inactive). Moreover, the slope in experiment [6] was 0.0062 (inactive).
For the compound `Cc1ccc(CNc2cc(-c3nn4c(C)nnc4s3)ccc2C)s1`, the cell count in experiment [1] was determined as 679. Also, the inhibition was 8.6% (inactive) in experiment [1], -76.3% (inactive) in experiment [3], 5.73% (inactive) in experiment [7] and 13.7% (inactive) in experiment [8]. In addition, the inhibition of aggregation in experiment [2] is -34.9% (inactive). In addition, the nuclei count in experiment [2] worked out at 2.1%; in experiment [3], 102%. In experiment [4], the fluorescence slope is -0.444 (inactive). In experiment [5], the NADPH fluorescence slope was -1.1e-05 (inactive). Besides, the slope in experiment [6] is 0.00646 (inactive).
As for `Cc1cccc(-n2c(O)c(C=Nc3ccccc3N)c(=O)[nH]c2=O)c1`, in experiment [1], the cell count is 444. For the same compound, the inhibition was 6% (inactive) in experiment [1], -29.2% (inactive) in experiment [3], 13% (inactive) in experiment [7] and 25.3% (inactive) in experiment [8]. For the same compound, in experiment [2], the inhibition of aggregation is -8.1% (inactive). Further, the nuclei count was found to be 101% in experiment [2] and 120% in experiment [3]. In addition, the fluorescence slope in experiment [4] is -0.414 (inactive). Further, the NADPH fluorescence slope in experiment [5] is -0.000142 (inactive). The slope in experiment [6] is 0.00576 (inactive).
For the compound `Cc1ccc(-c2csc3ncn(-n4c(C)ccc4C)c(=O)c23)o1`, in experiment [1], the cell count turned out to be 575. Moreover, the inhibition is 6.1% (inactive) in experiment [1], 55.1% (active) in experiment [3], -15.1% (inactive) in experiment [7] and 12.5% (inactive) in experiment [8]. In addition, in experiment [2], the inhibition of aggregation was -0.6% (inactive). For the same compound, the values for the nuclei count in experiment [2] and in experiment [3] were 82.8% and 66.1%, respectively. For the same compound, the fluorescence slope in experiment [4] was -0.468 (inactive). Moreover, the NADPH fluorescence slope in experiment [5] was 3.1e-05 (inactive). Moreover, the slope in experiment [6] is 0.00663 (inactive).
For the compound `Cc1cc(C(=O)NCc2cccnc2)n(-c2ccccc2)n1`, the cell count in experiment [1] is 613. Also, the inhibition was -0.9% (inactive) in experiment [1], -82.8% (inactive) in experiment [3], -0.216% (inactive) in experiment [7] and 8.35% (inactive) in experiment [8]. The inhibition of aggregation in experiment [2] was -20.8% (inactive). Moreover, the nuclei count in experiment [2] stood at 103%; in experiment [3] it was 127%. In addition, the fluorescence slope in experiment [4] was -0.546 (inactive). Also, the NADPH fluorescence slope in experiment [5] is -1.4e-05 (inactive). Further, the slope in experiment [6] is 0.00657 (inactive).
In the case of `COCCn1c(SCC(=O)N2CCc3ccccc32)nc2c(c1=O)SC(C)C2` (centres undefined), in experiment [1], the cell count worked out at 499. Moreover, the inhibition in experiment [1] was -4.4% (inactive); in experiment [3] it was -0.4% (inactive); in experiment [7], 1.65% (inactive); in experiment [8], 22.3% (inactive). Further, the inhibition of aggregation in experiment [2] is 13% (inactive). Further, the nuclei count turned out to be 87.2% in experiment [2] and 109% in experiment [3]. Besides, in experiment [4], the fluorescence slope was -0.45 (inactive). In addition, the NADPH fluorescence slope in experiment [5] was -1.4e-05 (inactive). For the same compound, in experiment [6], the slope is 0.00569 (inactive).
For the compound `O=C(CSc1nnc2c3cc(F)ccc3nc(-c3ccccc3)n12)N1CCOCC1`, the cell count in experiment [1] came out at 597. For the same compound, the inhibition in experiment [1] was 4.9% (inactive); in experiment [3], -23.2% (inactive); in experiment [7], -0.506% (inactive); in experiment [8], -0.765% (inactive). In addition, the inhibition of aggregation in experiment [2] was -0.6% (inactive). Moreover, the nuclei count in experiment [2] turned out to be 104%; in experiment [3], 96.3%. Besides, in experiment [4], the fluorescence slope was -0.37 (inactive). Further, the NADPH fluorescence slope in experiment [5] is -7.1e-06 (inactive). For the same compound, the slope in experiment [6] is 0.00625 (inactive).
With `Cc1ccc(CCNC(=O)C2CCC(=O)N2C2CCCC2)cc1` (centres undefined), the cell count in experiment [1] came to 703. Further, the inhibition was -1.3% (inactive) in experiment [1], 16.9% (inactive) in experiment [3], 1.44% (inactive) in experiment [7] and 10.9% (inactive) in experiment [8]. Further, in experiment [2], the inhibition of aggregation was 6.9% (inactive). Further, the nuclei count in experiment [2] is 97.5%; in experiment [3] it was 97.7%. Further, in experiment [4], the fluorescence slope was -0.493 (inactive). In experiment [5], the NADPH fluorescence slope was -4.7e-05 (inactive). Besides, the slope in experiment [6] is 0.0072 (inactive).
